# Bioassay records (PubChem)
# GLP1R inv ag = acts as inverse agonist at human GLP-1 receptor; HEK293 GLP-1R CRE-luciferase, luminescence, 24 h; GLP-1R form is constitutively active; 1.6% of 410,000 active; P43220; Potency, µM (highest dose often 38.3 µM), for inactives: at the top dose activity change, negative = inhibition, most hits filed as inhibitors; note: potency is the fitted concentration of half-maximal effect; % is set by controls: 0 for no effect and ±100 for the full control effect; nearly all actives have a fitted effect of over 55% in size
# Target sequence (P43220 whole entry, looked up): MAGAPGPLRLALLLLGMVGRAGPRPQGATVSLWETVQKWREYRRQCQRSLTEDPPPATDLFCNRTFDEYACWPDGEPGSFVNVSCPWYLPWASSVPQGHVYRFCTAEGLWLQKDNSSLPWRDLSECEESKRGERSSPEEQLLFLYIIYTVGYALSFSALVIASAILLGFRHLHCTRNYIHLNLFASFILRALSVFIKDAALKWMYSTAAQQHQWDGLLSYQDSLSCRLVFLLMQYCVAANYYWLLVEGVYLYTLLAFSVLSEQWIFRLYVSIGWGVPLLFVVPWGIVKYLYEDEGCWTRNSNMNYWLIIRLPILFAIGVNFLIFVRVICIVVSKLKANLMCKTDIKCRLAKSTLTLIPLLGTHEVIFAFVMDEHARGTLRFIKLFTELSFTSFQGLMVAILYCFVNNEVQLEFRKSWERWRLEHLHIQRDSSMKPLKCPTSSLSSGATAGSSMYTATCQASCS
#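 Readout was luciferase luminescence, measured 12 min after detection reagent at room temperature. Beforehand, GLP-1R reporter HEK293 cells had sat 12 h, then received compounds for 24 hr at 37 deg C.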
# GLP-1R agonist = GLP-1 receptor (human) agonism; 0.007% of 380,000 active; Potency, µM (highest dose often 45.6 µM), for inactives: at the highest dose activation, actives largely listed as activators; P43220; HEK293 GLP-1R CRE-luciferase, luminescence, 4-6 h; cells express a hypersensitive GLP-1R form; note: potency is the fitted concentration of half-maximal effect; % of control where 0% means no effect
# TRPML1 agonist = activates the human TRPML1 channel; Q9GZU1; TRPML1-expressing cells, Ca2+ dye fluorescence, FDSS; activation, % (no concentration beside the values); 0.12% of 410,000 active; AID 624414; in the data active = activation above about 50%; inconclusive = mostly about 30% to 49%; note: 0% is about no effect
#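 Kinetic FDSS Ca2+ read in Tet-induced TRPML1-DL cells (ABD Ca8 dye plus quencher, 45-90 min RT loading): baseline, then compound, then 110 s agonist window; EC80 agonist 54-4 at 4uM final added afterwards for a 110 s antagonist window.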
# TRPML1 inh = inhibitors of human TRPML1 channel; Q9GZU1; TRPML1-inducible cells, Ca2+ dye fluorescence, FDSS; hits give low values; inhibition of EC80 agonist-evoked calcium signal; activity change, negative = inhibition, % (concentration not given with the values); 0.02% of 390,000 active; AID 624415; in the data active = activity change below about -50%; inconclusive = between about -30% and that limit;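 note: stimulus is agonist 54-4 at its EC80 concentration; % is set by controls: 0 for no effect and ±100 for the full control effect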
#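 TRPML1-DL cells, Tet-induced overnight (~16 h, 37 °C) at 1,500 cells/well, were loaded with Ca8 no-wash dye plus quencher for 45-90 min at room temperature. Compounds were pinned during FDSS kinetic reading; agonist 54-4 at EC80 (4 uM final) then added.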
# GLP1R cytotox = cytotoxic in the GLP-1 receptor inverse agonist counter-screen. HEK293 cAMP-luciferase reporter cells, luminescence, 24 h. Potency, µM (highest dose often 38.3 µM), inactives show at the highest dose activity change, negative = inhibition, most hits filed as inhibitors. 0.13% of 410,000 active;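 note: loss of luciferase light is scored as toxicity; potency is the fitted concentration of half-maximal effect; % is set by controls: 0 for no effect and ±100 for the full control effect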
#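 Luminescence readout: signal drop marks cytotoxicity. Plated cells grew 12 h at 37 °C, 5% CO2, received 23 nL compound for 24 h, then got luciferase reagent, read after 12 min at RT.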
# Active calls of the source: *; ? = inconclusive; . = not tested or not shown; ! = a repeat was not active. In the library only some 1.8% were active in any assay of this set; here they are far more common. Unless noted, calls come from the whole dose curve; as a rule, active = well fitted curve in the direction sought with a large enough effect; inconclusive = small, poorly fitted or top-dose-only effect, or another doubt; inactive = no such curve, though single readings can be large; an effect the other way counts as inactive or inconclusive.
SMILES,GLP1R inv ag,GLP-1R agonist,TRPML1 agonist,TRPML1 inh,GLP1R cytotox
CC(=O)Nc1ccc(NC(=O)CSc2cn(CC(=O)N(C(C)C)C(C)C)c3ccccc23)cc1,10%,.,2,-2,2%
C/C(=N\NC(=S)Nc1c(C)cccc1C)c1cc2ccccc2o1,?,3%,3,26,0%
c1ccc(Cn2cc(CN3CCCCO3)c(-c3ccc4c(c3)OCO4)n2)cc1,11µM*,3%,2,8,-9%
CCc1ccc(NC(=O)N2CCN(Cc3cc(=O)n4nc(-c5ccccc5OC)sc4n3)CC2)cc1,-3%,.,-1,45,5%
C/C(=N\NC(=S)NCCc1ccccc1)c1ccc(Cl)cc1,10µM*,?,3,16,?
COc1ccc(S(=O)Cc2ccc(C(=O)N3CCN(c4cccc(C)c4C)CC3)o2)cc1 (configuration not stated),7.1µM*!,-5%,0,-4,2%
Cc1ccc(CCNC(=O)c2sc3ncccc3c2-n2c(C)ccc2C)cc1,11µM*,.,3,89,-5%
CC(C)C(=O)Nc1cccc(COc2ccc(CN(CCc3ccccc3)C(=O)OC(C)(C)C)cc2)c1,6.3µM*,-1%,2,-9,13%
COc1ccc(N2CCN(C(=O)c3cn(CC(C)C)c(=O)c4c3c3ccccc3n4C)CC2)cc1,?,.,10,9,0%
COc1ccc(OC)c(NC(=O)Cn2c(=O)c3cccn3c3ccccc32)c1,23%,.,2,-25,2%
Cc1cc[n+](CCC2CCCCC2)cc1,.,.,0,.,.
COc1ccc(-c2oc(NC(=O)CSc3ncn[nH]3)c(C#N)c2-c2ccc(OC)cc2)cc1,-13%,-3%,3,-11,-20%
CCOc1ccc(C(=O)O/N=C(\N)c2ccccn2)cc1,2.5µM*,-8%,.,.,?
COc1ccc(NC(=O)/C=C\C(=O)N(c2ccc(C(C)C)cc2)C(C(=O)NCc2ccco2)c2ccc(C)cc2)cc1 (configuration not stated),10µM*,.,1,7,-19%
O=C(NCC(c1cccnc1)N1CCc2ccccc21)c1ccc(F)cc1 (configuration not stated),-16%,.,1,25,1%
O=C(/C=C/c1cccs1)Nc1cccc(NC(=O)/C=C/c2cccs2)n1,4µM*,-17%,1,3,?
O=C(Nc1cccc(Cl)c1)c1ccc2nc(CCc3ccccc3)oc2c1,?,.,3,16,1%
COc1ccc(N2C(=O)CSC23C(=O)N(CC(=O)NC2CCCCC2)c2ccccc23)cc1 (configuration not stated),-12%,.,2,-7,-9%
CSc1ccc(/C=C/C(=O)c2ccc(NC(=O)Cc3ccccc3)cc2)cc1,-13%,-1%,0,-6,51%
Cc1ccc(NC(=O)Cn2c(=O)n(CCCCC(=O)NCc3ccccc3Cl)c(=O)c3ccccc32)cc1C,-1%,-3%,0,11,3%
NC(=S)N/N=C1/CCSc2ccc3ccccc3c21,2.2µM*,14%,1,-1,2µM*
CC(C)C(=O)N1c2ncnn2C2(CCCCC2)[C@@H]2CCCC[C@@H]21,?,.,0,?,-8%
COC(=O)c1ccc(NC(=S)NC2CCc3ccccc32)cc1 (configuration not stated),10µM*,10%,0,-17,?
FC(F)C(F)(F)Oc1cccc(Nc2nccn3c(-c4ccc5ccccc5c4)cnc23)c1,11µM*,-1%,0,.,-5%
COc1cccc(C(=O)Nc2nnc(-c3ccc(Cl)cc3)o2)c1,10µM*,-2%,-1,12,-29%
Cc1ccc(S(=O)(=O)N2C[C@@H]3[C@H]4CC[C@H](C4)[C@@H]3[C@@H](C)C2CC(=O)c2ccccc2)cc1 (some centres not stated),?,1%,4,-25,9%
N#CC1=C(N)NC(SCc2ccc(Br)cc2)=C(C#N)C12CCCCC2,10µM*,1%,1,12,-14%
COc1cc(C(=O)O[C@H]2C/C(C)=C/CC[C@@]3(C)O[C@@H]3[C@H](O)[C@@H]2C(C)C)cc(OC)c1OC,13µM*,8%,.,.,6%
Cc1ccccc1NC(=O)c1ccc(F)c(S(=O)(=O)N(C)C2CCCCC2)c1,10µM*,.,3,48,-1%
